Assay outcomes as filed in PubChem BioAssay.
Only some compounds are listed: those with a hit (about 4.1% of all), similar ones and a draw of the others.
Beta cell apopt – inhibitors of cytokine-induced beta cell apoptosis, primary screen, luminescence | protection from apoptosis, % (concentration not given with the values) | AID 435005, 2010 | INS-1E cytokine-induced death, ATP luminescence, 48 h; percent of positive-control rescue, neutral wells zero | 0.8% of 300,000 active;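 active means Every replicate reaches about 75%, or at least half do and their mean reaches it too, limit read from the data; inconclusive means At least half of replicates reach the limit but their mean does not; inactive means Under half of replicates reach the limit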;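 further: 0% = cytokine-treated negative control wells and 100% = positive control rescue; higher means more ATP so stronger rescue from cytokine killing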
CSC inhib – cancer stem cell viability inhibitors, primary screen, luminescence. inhibition, % at 7.5 µM. cancer stem cell-like cells viability. 1.1% of 300,000 active; in the data active means inhibition above about 75%; inconclusive means no clear call, values can overlap the other calls; tested in HMLE shEcad cells
aSyn 5UTR inh – MLPCN primary screen, SNCA 5' untranslated region | alpha-synuclein 5'UTR reporter, inhibitor activity | inhibition, % (tested at 7.5 µM) | 0.82% of 300,000 active; in the data active means inhibition above about 60%; inconclusive means no clear call, values can overlap the other calls;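 further: H4 neuroglioblastoma cells stably carrying SNCA 5'UTR luciferase fusion; 0% = DMSO wells and 100% = positive control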
A1 inh – caspase 3/7 activation in MEF A1-2A-BIM cells, primary screen, A1 inhibitor project, cell-based, luminescence, HTS | 0.066% of 330,000 active | Caspase-Glo 3/7 luminescence, 3 h; percent of clofoctol response, vehicle zero | caspase activation, % (concentration not given with the values);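 active means over half of replicate activation scores above 10%, or exactly half above 10 with the replicate mean above 10; inconclusive means replicate mean below 10 yet half the replicates above 10; inactive means over half of replicates below 10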
Mdm2-MdmX inh – inhibitors of human Mdm2-MdmX association, primary screen, cell-based, luminescence, split luciferase, SaOS-2, uHTS. Protein Mdm4 (Homo sapiens) + E3 ubiquitin-protein ligase Mdm2 (Homo sapiens), …. SaOS-2 split-luciferase Mdm2/MdmX complementation. inhibition, % at 8 µM. 3% of 330,000 active. AID 485346, 2010;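 active means inhibition of at least 50% at 8 µM in the primary screen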
Target sequence (O15151 whole entry, looked up): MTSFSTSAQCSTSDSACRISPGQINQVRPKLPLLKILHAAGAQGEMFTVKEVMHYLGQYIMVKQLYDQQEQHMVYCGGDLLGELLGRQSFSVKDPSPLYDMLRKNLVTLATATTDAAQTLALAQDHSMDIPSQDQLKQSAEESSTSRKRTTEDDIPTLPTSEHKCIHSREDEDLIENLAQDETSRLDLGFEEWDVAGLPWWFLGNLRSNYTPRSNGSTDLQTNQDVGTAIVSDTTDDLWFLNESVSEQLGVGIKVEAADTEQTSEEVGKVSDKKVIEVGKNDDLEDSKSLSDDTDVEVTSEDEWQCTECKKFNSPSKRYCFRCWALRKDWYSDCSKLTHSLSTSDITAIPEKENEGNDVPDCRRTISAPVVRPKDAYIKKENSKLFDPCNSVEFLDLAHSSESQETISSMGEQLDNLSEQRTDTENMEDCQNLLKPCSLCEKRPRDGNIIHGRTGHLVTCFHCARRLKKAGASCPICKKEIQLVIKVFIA
Target sequence (Q00987 whole entry, looked up): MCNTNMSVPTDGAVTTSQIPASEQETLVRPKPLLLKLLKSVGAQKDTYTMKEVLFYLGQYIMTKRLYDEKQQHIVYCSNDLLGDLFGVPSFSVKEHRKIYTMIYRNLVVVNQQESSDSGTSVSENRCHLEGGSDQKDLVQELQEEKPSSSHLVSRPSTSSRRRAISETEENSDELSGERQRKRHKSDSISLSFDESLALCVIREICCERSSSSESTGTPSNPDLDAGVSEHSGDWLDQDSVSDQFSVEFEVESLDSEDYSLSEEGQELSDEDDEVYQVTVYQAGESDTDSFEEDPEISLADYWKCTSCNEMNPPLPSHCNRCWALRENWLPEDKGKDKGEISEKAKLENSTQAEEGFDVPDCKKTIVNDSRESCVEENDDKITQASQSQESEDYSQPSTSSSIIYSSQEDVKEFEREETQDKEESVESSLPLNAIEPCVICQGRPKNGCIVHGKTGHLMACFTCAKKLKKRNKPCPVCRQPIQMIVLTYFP
The depositor's hits bear a star; ? = inconclusive; / = no result given.

SMILES	Beta cell apopt	CSC inhib	aSyn 5UTR inh	A1 inh	Mdm2-MdmX inh
COc1ccc(N=C2C(=Nc3ccc(OC)cc3)N(c3ccc(OC)cc3)C(=S)N2C(=O)c2ccc(OC)cc2)cc1	3	-7	-9	-1	-18
Cc1ccc(-c2nc(Nc3ccc(N4CCOCC4)cc3)c3ccccc3n2)cc1	2	90*	-8	?	45
Cc1ccc(/C=C/C(=O)NC2CCCCCCC2)o1	6	145*	-2	1	-5
O=C(NNC(=O)C12CC3CC(CC(C3)C1)C2)c1cnccn1	1	5	37	0	10
CC(C)Cc1cc(C(=O)Nc2ccc3c(c2)OCO3)no1	2	122*	-184	-4	-141
CC(NC(=O)COC(=O)COc1cccc2c1OC(C)(C)C2)c1ccccc1 (stereo not drawn)	/	-7	6	0	1
COc1ccc(-c2cc(-c3ccccc3)c(C#N)c(SCC(=O)O)n2)cc1	0	16	6	0	1
CC(C)Oc1ccc(CNC(=O)CC(c2ccccc2)c2cc(Cl)ccc2O)cc1 (stereo not drawn)	15	97*	29	0	-2
CCOc1ccccc1N(C(=O)Nc1ccc(Cl)cc1)C1=NCCS1	3	84*	-19	0	-9
COC(=O)Nc1nc2ccc(-c3n[nH]c(=O)c4ccccc34)cc2[nH]1	-4	104*	-9	1	12
CCN(CC)CCCNC1=C(Cl)C(=O)c2ccccc2C1=O	98*	107*	76*	0	17
Cc1ccc2nc(-c3cccc(SC4CCCCC4)c3)c(NCc3ccccc3)n2c1	/	/	/	/	22
COc1ccc(C2=CCN3CCCCC3C2)c(-c2ccc(OC)c(OC)c2)c1 (stereo not drawn)	6	/	/	0	26
COC(=O)c1c(NC(=O)c2cccc(S(=O)(=O)N3CCN(C)CC3)c2)sc(C)c1C	/	57	13	0	19
O=S(=O)(c1cccc(Br)c1)N1CCN(C(=S)NCC2CCCO2)CC1 (stereo not drawn)	7	/	10	1	19
CC(C)n1nc(C(=O)NNC(=O)c2ccc(OC(F)F)cc2)c2ccccc2c1=O	4	-2	/	0	-3
COc1ccc(S(=O)(=O)N2CCC(C)CC2)cc1OC	/	-15	1	1	30
O=C(NC(=S)Nc1ccc(NC(=O)c2ccccc2)cc1)c1ccc(F)cc1	-2	-24	-35	-2	16
Cc1ccc2sc(N(CCCN(C)C)C(=O)c3ccc(S(=O)(=O)N4CCOCC4)cc3)nc2c1C	0	-4	-12	0	30
COc1ccc(C2c3c(-c4ccccc4O)n[nH]c3C(=O)N2CCc2ccc(OC)c(OC)c2)cc1 (stereo not drawn)	18	-17	33	0	30
C#CCOCCOCCOCCNc1nc(N2CCN(C(=O)CCCCCCCCCCNC(=O)[C@H]([C@@H](C)CC)n3cc(CCCCN=C(N)N)nn3)CC2)nc(N2CCN(C(=O)CCCCCCCCCCNC(=O)[C@H](CCCCN)n3cc(C[C@@H](C)CC)nn3)CC2)n1	98*	102*	/	0	49
O=S(=O)(Nc1nc(-c2sccc2Cl)cs1)c1cc(Cl)ccc1Cl	2	119*	-11	1	2
Cc1cccn2c(=O)c3cc(C(=O)NC4CCS(=O)(=O)C4)n(Cc4ccccc4)c3nc12 (stereo not drawn)	4	-10	16	0	30
N#CC(C#N)=C(Nc1ccc(F)cc1)SCc1cccc(Br)c1	105*	119*	?	0	/
Cc1ccsc1C(=O)NCc1ccc(F)cc1	-1	-3	1	1	-10
SMILES	Beta cell apopt	CSC inhib	aSyn 5UTR inh	A1 inh	Mdm2-MdmX inh
Cn1cc(/C=N/n2cnc3scc(-c4ccccc4)c3c2=O)c2ccccc21	11	45	66*	0	43
O=C(CCC(=O)N(CC(=O)NC1CCCCC1)c1ccc(F)cc1)Nc1ccccn1	-4	-2	-12	0	3
CC(/C=C1\SC(=S)N(c2ccc(C(=O)O)cc2)C1=O)=C\c1ccccc1	4	76*	-11	0	1
Cc1cc(C)nc(OC(=O)c2ccc(Cl)cc2Cl)n1	85*	-10	45	0	9
CC(C)Cc1nnc(NC(=O)CCC(=O)NC2CCCCCC2)s1	0	12	18	0	-18
CC(C)(C)c1ccc(C(=O)C2CCCN(C(=O)CCn3cncn3)C2)cc1 (stereo not drawn)	1	2	-24	1	18
CN(c1ccccc1)c1nc(N2CCCC2)nc(-n2ccnc2)n1	2	19	9	1	22
CC(C)(C)c1ccc(-c2nc(C#N)c(NCCCn3ccnc3)o2)cc1	-1	88*	-52	0	29
COc1ccc(N=N/C(=C\O)C(=O)c2cccs2)cc1	/	88*	-13	-1	43
CC1CC(C)(C)Nc2ccc(OC(=O)c3ccco3)cc21 (stereo not drawn)	-20	11	70*	0	32
CCC(=O)N1CC2(CC(c3cccc(NC(=O)COc4ccc(Cl)cc4)c3)=NO2)C[C@@H]1C(N)=O (stereo partly drawn)	/	/	12	/	0
O=C(N/N=C/c1ccc([N+](=O)[O-])s1)C(O)c1ccccc1 (stereo not drawn)	94*	3	-1	1	42
Cc1ccc(Cl)cc1N1CCN(C(=O)CSc2nnc3n2C(C)(C)Cc2ccccc2-3)CC1	94*	41	30	-1	47
CCOC(=O)c1c(NC(=O)/C=C/C(=O)O)sc(C)c1-c1ccc(Cl)cc1	8	75*	-21	1	13
O=C(O)[C@H](O)[C@@H](O)C(=O)O	/	-2	/	0	13
Cc1ccc(-c2nc(N/N=C/c3cccnc3)c3ccccc3n2)cc1	76*	41	-258	-8	-50
CC(C)(C)c1ccc2c(c1)OC(C(=O)N/N=C\c1ccncc1)CO2 (stereo not drawn)	2	-4	5	0	-35
COC(=O)CCC(=O)NNC(=O)C1CC1(c1ccccc1)c1ccccc1 (stereo not drawn)	/	-5	1	1	15
O=C(Nc1ccccc1)C1=C[C@@H](c2ccc(C(F)(F)F)cc2)C[C@@H](OCc2ccc(CO)cc2)O1	12	79*	-29	1	17
O=C(Nc1ccc2c(c1)OCO2)c1cnn2c(C(F)(F)F)cc(-c3ccco3)nc12	0	8	/	1	33
CC(=O)c1ccc(S(=O)(=O)N2CCN(c3nn(C)c(=O)n(C)c3=O)CC2)cc1	/	/	/	/	15
COc1ccc(C(=O)CC(=O)C(=O)Nc2ccc(C)c(Cl)c2)cc1	0	0	-43	-1	/
COc1ccc(/C=C/C(=O)NC(=S)Nc2ccccc2C(=O)NC2CCCCC2)cc1	79*	21	10	1	31
O=C(OCC(=O)N1N=C(c2ccc(Cl)cc2)CC1c1ccco1)c1cccnc1 (stereo not drawn)	2	13	/	-1	11
CCN(CC)C(=O)c1cc([N+](=O)[O-])cc2c1-c1ccc([N+](=O)[O-])cc1C2=C(C#N)C#N	89*	40	10	0	25
SMILES	Beta cell apopt	CSC inhib	aSyn 5UTR inh	A1 inh	Mdm2-MdmX inh
Cc1ccc(S(=O)(=O)NNC(=O)c2ccc3ccccc3n2)cc1	-3	-5	4	0	31
O=C(CCCCC(=O)Nc1ccc(F)cc1F)Nc1ccc(F)cc1F	133*	8	-12	-1	17
COc1ccc(C(=O)NNC(=S)NC(=O)/C=C/c2cccs2)cc1	18	-8	30	-1	42
Cc1ccc(-c2cc(C(=O)N/N=C/c3c(C)nn(-c4ccccc4)c3C)[nH]n2)cc1	/	/	66*	/	/
CCOc1ccc(C(=O)c2cc([N+](=O)[O-])ccc2N2CCOCC2)cc1	79*	58	79*	2	/
CN(C)c1ccc(/C=C(\Cl)c2nc3ccccc3s2)cc1	4	92*	/	-8	/
